FBW7 act = FBW7 E3 ligase activators, primary screen, biochemical, AlphaScreen, human. F-box/WD repeat-containing protein 7 (Homo sapiens), Q969H0. AlphaScreen FBW7–phospho-cyclin E peptide binding, activator screen. normalized activity (activation), % at 26.1 µM. actives 0.13% (n = 650,000); in the data active = normalized activity above about 1.9%;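 note: purified mutant Fbw7 with reduced substrate affinity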
GPR151 activ = activators of human GPR151, primary screen, cell-based, PathHunter beta-arrestin, luminescence. PathHunter beta-arrestin GPR151 cells. activation, % at 11.2 µM. G-protein coupled receptor 151 (Homo sapiens), Q8TDV0. actives 1% (n = 650,000); in the data active = activation above about 4.9%
TEAD-YAP inh = TEAD-YAP interaction inhibition, primary screen, TEAD-YAP interaction inhibitor project, luminescence, HEK-TIYL cells | actives 1.4% (n = 640,000) | AID 1259422, 2018 | TEAD-Gal4/YAP UAS-luciferase luminescence | inhibition, % at 9.12 µM; in the data active = inhibition above about 32%
MITF primary = MITF inhibitors, primary screen, biochemical, AlphaScreen, human | Microphthalmia-associated transcription factor (Homo sapiens), O75030 | AlphaScreen MITF homodimerization, bead proximity signal | inhibition, % at 2.6 µM | actives 0.91% (n = 650,000) | AID 1259374, 2018; in the data active = inhibition above about 50%
Target sequence (O75030 whole entry, looked up): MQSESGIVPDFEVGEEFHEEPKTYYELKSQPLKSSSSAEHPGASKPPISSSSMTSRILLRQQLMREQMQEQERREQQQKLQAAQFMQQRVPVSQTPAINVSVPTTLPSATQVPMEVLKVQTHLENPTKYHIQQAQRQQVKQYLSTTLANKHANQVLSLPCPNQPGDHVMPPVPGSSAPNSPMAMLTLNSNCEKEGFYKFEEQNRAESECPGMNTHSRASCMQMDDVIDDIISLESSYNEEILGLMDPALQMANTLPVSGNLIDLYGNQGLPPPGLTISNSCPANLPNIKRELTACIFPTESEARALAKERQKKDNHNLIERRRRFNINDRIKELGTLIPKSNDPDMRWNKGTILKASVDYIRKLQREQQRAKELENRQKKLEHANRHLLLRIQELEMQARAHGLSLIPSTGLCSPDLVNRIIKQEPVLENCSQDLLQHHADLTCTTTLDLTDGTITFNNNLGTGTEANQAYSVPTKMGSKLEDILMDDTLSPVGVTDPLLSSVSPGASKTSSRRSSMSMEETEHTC
MITF confirm = MITF inhibitors, retest of hits, confirmation, biochemical, AlphaScreen, triplicate. shares compounds with MITF primary. actives 16% (n = 4,700). inhibition, % at 2.6 µM. AlphaScreen MITF homodimerization, biotin/His-MITF beads;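 active = inhibition above a cutoff derived from the DMSO control wells, cut at about 28% in these data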;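 note: inhibitors lower the bead chemiluminescence by keeping MITF from dimerizing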
AS interf DR = AlphaScreen optical interference compounds, dose response, counter-screen, biochemical, HTS. shares compounds with MITF primary. AlphaScreen optical interference counterscreen, cell-free. IC50, µM. actives 6% (n = 480); call rule not given here
AS interf ctr = AlphaScreen optical interference compounds, counter-screen for MITF inhibitor project, biochemical, triplicate; shares compounds with MITF primary; inhibition, % at 2.6 µM; LysRS AlphaScreen counterscreen, signal interference; AID 1259376, 2018; actives 7.6% (n = 4,700);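 active = inhibition above a cutoff derived from the DMSO control wells, cut at about 30% in these data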
Of the large screens only hits and unclear results are named; the others gave an inactive call (follow-up assays come after a bar, where shown). Only some compounds are listed: those with a hit (about 3.4% of all), similar ones and a draw of the others.

c1ccc(-c2cc(N3CCC4(CC3)OCCO4)nc(-c3ccccn3)n2)nc1	TEAD-YAP inh 68, MITF primary 114 | MITF confirm 116 | AS interf ctr 100
O=C(NCCOc1ccccc1)c1cccc(Nc2ccncn2)c1	MITF primary 81 | MITF confirm inactive | AS interf ctr inactive
C=CCN1C(=O)/C(=C/c2ccco2)S/C1=N/S(=O)(=O)c1ccc(Cl)cc1	MITF primary 87 | MITF confirm inactive | AS interf ctr inactive
CCC(C)NCCOCCOc1ccc(I)cc1 (configuration not stated)	MITF primary 55 | MITF confirm inactive | AS interf ctr inactive
CC(C)C(NC(=O)c1ccoc1)c1nnc2n1CCN(Cc1cc3ccccc3[nH]1)CC2 (configuration not stated)	MITF primary 69 | MITF confirm inactive | AS interf ctr inactive
CC(=O)Nc1ccc(Nc2nc(Nc3nc4ccccc4n3C)nc3nc[nH]c23)cc1	none
CC(=O)NC(c1ccc(C)cc1)c1cc([N+](=O)[O-])c2cccnc2c1O (configuration not stated)	none
NS(=O)(=O)c1ccc(NC(=O)c2cccc(F)c2)cc1	none
CCC(=O)N(CCC(c1ccccc1)C1CCOC(C)(C)C1)C(C)c1ccccc1 (configuration not stated)	none
O=C(Cc1ccccc1)Nc1ccc(Nc2ccc(-n3cccn3)nn2)cc1	MITF primary 60 | MITF confirm inactive | AS interf ctr inactive
COCCNC(=O)C(=O)Nc1ccc(C)cc1C	none
COc1ccc(-c2noc(-c3cccc(C)c3)n2)cc1	none
Clc1cccc(CN2CCN(CC3CC4C=CC3C4)CC2)c1 (configuration not stated)	MITF primary 74 | MITF confirm inactive | AS interf ctr inactive
CCOc1cc(CN2CCN(Cc3ccccc3Cl)CC2)ccc1OC	MITF primary 67 | MITF confirm inactive | AS interf ctr inactive
CN(C)NC1=CC(=[N+]2CCCC2)CC(C)(C)C1	none
Cc1nc(-c2coc3cc(O)cc(O)c3c2=O)cs1	none
COc1cc(-c2cncc(-c3ccccc3N(C)C)n2)cc(OC)c1OC	none
CCOC(=O)c1ccc(N2C(=O)C(=O)/C(=C(\O)c3ccc(OC)cc3)C2c2ccccc2[N+](=O)[O-])cc1 (configuration not stated)	MITF primary 52 | MITF confirm inactive | AS interf ctr inactive
Cc1cc(NC(=O)c2ccc(Br)cc2)ccc1O	TEAD-YAP inh 80.0, MITF primary 75.1 | MITF confirm inactive | AS interf ctr inactive
O=C1N[C@@H](Cc2ccccc2)C(=O)N2CCN(C(=O)NC3CCCCC3)C[C@H]12	MITF primary 75.7 | MITF confirm 69.3 | AS interf DR inactive | AS interf ctr inactive
CCOC(=O)N1CCN(CC(=O)N2c3ccccc3Sc3ccccc32)CC1	MITF primary 53 | MITF confirm inactive | AS interf ctr inactive
CN1CCCN(Cc2cccc3ccccc23)CC1	MITF primary 51.5 | MITF confirm inactive | AS interf ctr inactive
COc1ccc(C(=O)NCCN2CCOCC2)c(OC)c1	MITF primary 53.5 | MITF confirm inactive | AS interf ctr inactive
CC(C)(C)NCCOCCOc1ccccc1-c1ccccc1	MITF primary 63.3 | MITF confirm inactive | AS interf ctr inactive
CN(C)CCN(C)Cc1ccc([N+](=O)[O-])cc1	MITF primary 83 | MITF confirm inactive | AS interf ctr inactive
O=[N+]([O-])c1ccccc1CN1CCCCCCC1	none
O=C(N/N=C/c1ccccc1I)C(=O)Nc1cccc(F)c1	none
CCOC(=O)N1CCN(c2c(N3CCN(c4ccc(F)cc4)CC3)c(=O)c2=O)CC1	none
C=CCn1c(SCC(=O)Nc2cccc([N+](=O)[O-])c2)nnc1-c1cccnc1	none
NCCCNc1c2c(nc3cc(-c4ccc(Cl)cc4)nn13)CCC2	MITF primary 54 | MITF confirm inactive | AS interf ctr inactive
COc1ccc(-c2nc3ccccc3o2)cc1N	none
O=C(COc1ccccc1)Nc1ccc(NC(=O)c2cccs2)cc1	MITF primary 51 | MITF confirm inactive | AS interf ctr inactive
COc1ccc(/C=N/NC(=O)c2ccc(=O)n(C)c2)cc1	none
O=C(c1ccco1)N1CCN(c2nccn3c(-c4ccccc4CO)cnc23)CC1	none
O=C(Nc1sc2c(c1C(=O)O)CCC2)c1ccc(Br)cc1	none
Cc1ccccc1CN1C(=O)CSc2ccc(C(=O)N3CCOCC3)cc21	none
O=C(O)c1cccc(N2C(=O)CC(Nc3ccc(N4CCOCC4)cc3)C2=O)c1 (configuration not stated)	MITF primary 70 | MITF confirm 69 | AS interf DR inactive | AS interf ctr inactive
Cc1cnc(Nc2nc3ccccc3n2C)nc1Nc1ccccc1	MITF primary 72.7 | MITF confirm inactive | AS interf ctr inactive
CCCNC(CC(=O)Nc1ccc(OC)cc1)C(=O)O (configuration not stated)	none
O=C1NC(=O)C(=Cc2ccc(OCc3ccccc3)c(OCc3ccccc3)c2)C(=O)N1	none
CN1C(=O)C(O)(CC(=O)c2ccc3ccccc3c2)c2ccccc21 (configuration not stated)	none
O=C(Cc1cccs1)N/N=C\c1ccc(O)cc1	none
CCCN(Cc1cccc([N+](=O)[O-])c1)CC1CC1	MITF primary 54 | MITF confirm inactive | AS interf ctr inactive
CCCC1=NN2C(=N)/C(=C/c3cn(CCOc4ccc(C)cc4)c4ccccc34)C(=O)N=C2S1	none
COc1ccc(C2/C(=N\O)C(c3ccccc3)=Nc3ncnn32)cc1 (configuration not stated)	none
Cc1cccc(-n2ncc3c(N4CCN(c5ccc(Cl)c(Cl)c5)CC4)ncnc32)c1	none
C=CCN(c1ccccc1)S(=O)(=O)c1ccc2[nH]cc(C(=O)O)c(=O)c2c1	MITF primary 57 | MITF confirm inactive | AS interf ctr inactive
c1ccc(-n2cnc3c(Nc4ccc(N5CCOCC5)cc4)nc(Nc4ncccn4)nc32)cc1	none
COc1ccc(OC)c(CN2CCN(S(C)(=O)=O)CC2)c1	MITF primary 59.5 | MITF confirm inactive | AS interf ctr inactive
